Ecoli rRNA inh: selective bacterial rRNA inhibition in E. coli. AID 720706. E. coli WT GFP vs humanized-ribosome RFP mutants, fluorescence, 24 h; hits give low values; DMSO median 0, no signal -100. 1.6% of 350,000 active. GFP signal change (wild-type ribosome), % (no concentration beside the values);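 active means significant combined selectivity score with lowered wild-type GFP, culture density cut under 30%, mutant RFP and density less affected; inactive means any of these conditions unmet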
NSD2 HMT inh: inhibitors of human histone methyltransferase NSD2; O96028; NSD2 peptide methylation, AlphaScreen, 120 min; inhibition, % at 12.5 µM; 0.54% of 310,000 active; in the data active means inhibition above about 50%
RAD52 anneal inh: blocks human RAD52 DNA annealing. 0.46% of 360,000 active. inhibition, % at 18.7 µM. recombinant RAD52 DNA annealing, FRET fluorescence. P43351;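 active means every replicate showing at least 50% inhibition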
Target sequence (P43351 whole entry, looked up): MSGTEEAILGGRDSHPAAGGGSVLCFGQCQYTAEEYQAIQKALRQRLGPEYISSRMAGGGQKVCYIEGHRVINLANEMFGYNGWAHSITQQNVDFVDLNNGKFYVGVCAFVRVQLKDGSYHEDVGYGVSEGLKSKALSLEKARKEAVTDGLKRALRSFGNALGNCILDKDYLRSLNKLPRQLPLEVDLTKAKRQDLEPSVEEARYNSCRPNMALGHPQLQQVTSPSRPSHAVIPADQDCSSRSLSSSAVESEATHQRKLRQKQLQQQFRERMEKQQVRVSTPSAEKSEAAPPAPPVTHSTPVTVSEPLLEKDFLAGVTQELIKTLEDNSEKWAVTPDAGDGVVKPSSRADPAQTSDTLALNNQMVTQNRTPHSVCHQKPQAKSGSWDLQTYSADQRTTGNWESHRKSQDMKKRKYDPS
Casp6 inh: blocks human caspase-6 cleavage activity; purified caspase-6, Z-VEID-R110 cleavage fluorescence; 0.53% of 350,000 active; P55212; inhibition, % at 12.5 µM;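 active means mean inhibition across replicates at least about 35%, with every replicate also reaching that limit, limit read from the data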
Target sequence (P55212 24-179 limits assumed): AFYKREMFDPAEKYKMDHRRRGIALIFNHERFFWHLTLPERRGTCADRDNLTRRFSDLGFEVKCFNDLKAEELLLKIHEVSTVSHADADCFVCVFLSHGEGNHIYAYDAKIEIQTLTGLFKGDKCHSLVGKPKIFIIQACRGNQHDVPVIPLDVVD
Target sequence (P55212 194-293 limits assumed): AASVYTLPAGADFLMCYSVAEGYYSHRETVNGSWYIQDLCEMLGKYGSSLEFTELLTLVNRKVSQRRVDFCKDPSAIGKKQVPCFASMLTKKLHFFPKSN
AF4-AF9 inh: blocks AF4 peptide binding to human AF9 | AlphaScreen, biotin-AF4 peptide binding to FLAG-AF9 | P42568 | inhibition, % at 10 µM | AID 651704 | 0.47% of 350,000 active;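 active means every replicate reaching a set inhibition limit, whatever the replicate mean, cut at about 25% in these data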
Large screens that a line does not name were inactive; ! = a repeat was not active. The list is not random: actives were taken first. Their share in the collection is about 2.5%.

C[C@H](CO)N1C[C@H](C)[C@@H](CN(C)CC2CCCCC2)Oc2ccc(NC(=O)CCC(F)(F)F)cc2C1=O	none (no result: NSD2 HMT inh)
CCN1CCN(CCNC(=O)c2ccc(/C=C3/Sc4ccccc4N(Cc4cccc(Cl)c4)C3=O)cc2)CC1	none (no result: NSD2 HMT inh, AF4-AF9 inh)
C=CC(=O)Nc1ccc(N(C)c2ccnc(Nc3ccc(N4CCN(C)CC4)cc3)n2)cc1	RAD52 anneal inh 100, AF4-AF9 inh 60 (no result: NSD2 HMT inh)
CCOC(=O)N1CCC(N2Cc3cccc(C(=O)Nc4cc(F)ccc4F)c3C2=O)CC1	none (no result: NSD2 HMT inh)
COc1cc(CC2COC(c3ccc(O)c(OC)c3)C2COC(C)=O)ccc1O (centres undefined)	Casp6 inh 58 (no result: NSD2 HMT inh)
CC[C@H](C)[C@H](NC(N)=O)C(=O)Nc1ccc(C)cc1	none
CC1OC(OC2C(Oc3c(-c4ccc(O)cc4)oc4cc(O)cc(O)c4c3=O)OC(COC3O[C@@H](C)[C@H](O)[C@@H](O)C3O)C(O)C2O)C(O)C(O)C1O (some centres undefined)	none (no result: NSD2 HMT inh)
CCn1c(=S)sc2c(=O)n(CC(=O)Nc3ccccc3)c(C)nc21	none
CO[C@@H]1CN(C)C(=O)c2ccc(NC(=O)c3ccc4c(c3)OCO4)cc2OC[C@@H](C)N(CCC(F)(F)F)C[C@@H]1C	none (no result: NSD2 HMT inh)
COc1ccccc1N1CCN(c2ccc([N+](=O)[O-])cn2)CC1	Ecoli rRNA inh -20.9
O=C(C[C@H]1CC[C@@H](NC(=O)c2ccncc2)[C@@H](CO)O1)Nc1ccc(-c2ccccc2)cc1	none (no result: NSD2 HMT inh)
CCc1nn2cc(C(=O)c3cc(Cl)ccc3O)cnc2c1-c1ccc(F)cc1	Ecoli rRNA inh -17.7
CCN(C[C@@H]1N[C@@H](CO)[C@H]1c1ccc(-c2cccc(F)c2)cc1)C(=O)COC	none (no result: NSD2 HMT inh)
C[C@H](CO)N1C[C@H](C)[C@@H](CN(C)S(=O)(=O)Cc2ccccc2)OCc2ccccc2-c2c(n(C)c3ccccc23)C1=O	none (no result: NSD2 HMT inh, RAD52 anneal inh, Casp6 inh, AF4-AF9 inh)
CCCNC(=O)N[C@H]1C=C[C@H](CC(=O)NCCc2ccccc2)O[C@H]1CO	none (no result: NSD2 HMT inh, RAD52 anneal inh, Casp6 inh)
O=C(CSc1nc2ccccc2n1CCc1ccccc1)c1ccc(O)c(O)c1	NSD2 HMT inh 102, Casp6 inh 70
CCN(c1ccccc1)S(=O)(=O)c1ccc(NC(=O)c2nc(S(C)(=O)=O)ncc2Cl)cc1	none (no result: Ecoli rRNA inh, RAD52 anneal inh, Casp6 inh, AF4-AF9 inh)
O=C(C[C@@H]1CC[C@@H](NC(=O)Cc2cccnc2)[C@@H](CO)O1)Nc1ccccc1	none (no result: NSD2 HMT inh)
CN1CCN(c2ccc(NC(=O)c3ccc(Oc4ccccc4)cc3)cc2)CC1	none
O=C(CSc1nc2ccc(NC(=O)CSc3nnnn3-c3ccccc3)cc2s1)Nc1ccccc1	none (no result: Ecoli rRNA inh, RAD52 anneal inh, Casp6 inh, AF4-AF9 inh)
Cc1ccc(NC(=O)CSc2nnc(Cc3csc(C)n3)o2)c(C)c1	Casp6 inh 62
Nc1nonc1-n1nnc(C(=O)N/N=C/c2ccc(O)cc2)c1COc1ccc(F)cc1	Ecoli rRNA inh -24 (no result: NSD2 HMT inh)
Fc1ccc(NC(=S)Nc2ccccc2N2CCOCC2)cc1Cl	Ecoli rRNA inh -27
CCOC(=O)/C(C)=N/Nc1nc(-c2ccc(NC(C)=O)cc2)cs1	Ecoli rRNA inh -27 (no result: AF4-AF9 inh)
CN(C)C(CNc1ncnc2sc3c(c12)CCCCC3)c1ccco1 (centres undefined)	Ecoli rRNA inh -38
N=c1ccn(CC(=O)c2ccc(-c3ccccc3)cc2)cc1	Ecoli rRNA inh -41
COc1ccc(S(=O)(=O)N2CCCCN3[C@H](C2)[C@@H](c2ccc(C#CCC(C)C)cc2)[C@@H]3CO)cc1	none (no result: NSD2 HMT inh, RAD52 anneal inh, Casp6 inh, AF4-AF9 inh)
COc1cccc(NC(=O)CN(C)C(=O)c2ccccc2Sc2ccccc2C#N)c1	Ecoli rRNA inh -18
CN1CCN(C(=O)C2=C[C@H](c3ccccc3)C[C@H](OCCCCO)O2)CC1	none (no result: Ecoli rRNA inh, NSD2 HMT inh)
Cc1ccc2oc(C(=O)N(Cc3ccc(N(C)C)cc3)CC3CCCO3)c(C)c2c1 (centres undefined)	AF4-AF9 inh 28
CC1C=NC(S(=O)(=O)N2CC[C@@H]3[C@H](CO)N(C)c4ccc(-c5ccc(F)cc5)cc4[C@@H]32)=N1 (some centres undefined)	none (no result: NSD2 HMT inh, RAD52 anneal inh, Casp6 inh, AF4-AF9 inh)
COc1ccc(NC(=O)Nc2ccc3c(c2)CC(=O)N([C@H](C)CO)C[C@H](C)[C@@H](CN(C)Cc2ccc(Oc4ccccc4)cc2)O3)cc1	RAD52 anneal inh 67.0 (no result: NSD2 HMT inh)
COc1ccc(NC(=O)Cc2ccc(C)c(C)c2)cc1S(=O)(=O)N1CCCCC1	Ecoli rRNA inh -29
Cc1cc(=O)oc2c(C)c(OC(C)C(=O)NCC3CCC(C(=O)O)CC3)ccc12 (centres undefined)	none (no result: Ecoli rRNA inh, NSD2 HMT inh)
Cc1ccc(NC2=C/C(=N/S(=O)(=O)c3cccs3)c3ccccc3C2=O)cc1C	none
O=C(NN=Cc1ccccc1O)c1cccc([N+](=O)[O-])c1	Ecoli rRNA inh -27.1
Cc1noc(C)c1S(=O)(=O)N(C)C[C@H]1Oc2c(NC(=O)c3nc4ccccc4s3)cccc2C(=O)N([C@H](C)CO)C[C@H]1C	none (no result: NSD2 HMT inh, RAD52 anneal inh, Casp6 inh, AF4-AF9 inh)
CC1CCN(C2=C(NS(=O)(=O)c3ccccc3)C(=O)c3ccccc3C2=O)CC1	Ecoli rRNA inh -23.9, AF4-AF9 inh 57.3
CC(=O)Nc1ccc(/C=N/Nc2nc3ccccc3[nH]2)cc1	Ecoli rRNA inh -21.3
Cc1ccc(-c2csc(N3C(=N)SCC3=O)n2)cc1	none (no result: NSD2 HMT inh)
COc1ccc2c(=O)c(C(=O)NCc3ccccc3)c[nH]c2c1	none
C[C@@H]1CCCCO[C@H](CN(C)C(=O)Nc2ccc(F)cc2)[C@H](C)CN([C@H](C)CO)C(=O)c2cc(NS(=O)(=O)c3ccccc3)ccc2O1	none (no result: NSD2 HMT inh)
O=C(Nc1ccc(Oc2cccc(C(F)(F)F)c2)nc1)c1cccs1	Ecoli rRNA inh -44
CN(C)c1ccc(NC(=O)Nc2nc(C(N)C3CCCCC3)cs2)cc1 (centres undefined)	AF4-AF9 inh 57 (no result: Ecoli rRNA inh)
O=C(CN1CCOCCOCCOCC1)Nc1ccccc1	none (no result: Ecoli rRNA inh, RAD52 anneal inh, Casp6 inh, AF4-AF9 inh)
Cn1cnc([N+](=O)[O-])c1S(=O)(=O)Nc1ccccc1	Casp6 inh 42
CS(=O)(=O)N1CCc2cc(-c3csc(NC(=O)C(c4ccccc4)c4ccccc4)n3)ccc21	none (no result: Ecoli rRNA inh, RAD52 anneal inh, Casp6 inh, AF4-AF9 inh)
Nc1ccc(Sc2ccccc2Cl)nc1	Casp6 inh 43 (no result: NSD2 HMT inh)
C[C@H](CO)N1C[C@H](C)[C@@H](CN(C)Cc2ccccc2)Oc2ccc(N(C)C)cc2CC1=O	none (no result: NSD2 HMT inh)
Fc1cccc(Nc2nc(-c3ccncc3)nc3ccccc23)c1	Casp6 inh 53
Cc1ccc(-c2nc(NCCCO)c3ccccc3n2)cc1	none
NC(=O)c1nsc(C(=O)N(c2ccccc2F)C(C(=O)NCc2ccc(F)cc2)c2ccc(O)cc2)c1N (centres undefined)	Ecoli rRNA inh -40
Cc1noc(C)c1NC(=O)Nc1ccc2c(c1)CC(=O)N([C@H](C)CO)C[C@@H](C)[C@@H](CN(C)S(C)(=O)=O)O2	none (no result: NSD2 HMT inh, RAD52 anneal inh, Casp6 inh, AF4-AF9 inh)
COc1ccc(NS(=O)(=O)c2ccc(NC(=O)c3ccccc3Br)cc2)nn1	Ecoli rRNA inh -25.5
COc1ccc(CN2C[C@H](O)COC[C@@H]3O[C@@H](CC(=O)NCCN4CCCC4)CC[C@H]32)cc1	none (no result: NSD2 HMT inh, RAD52 anneal inh, Casp6 inh, AF4-AF9 inh)
O=[N+]([O-])c1ccccc1/C=C\C=N\N1CCN(c2ccccc2)CC1	NSD2 HMT inh 92.9, AF4-AF9 inh 42.1
Cc1ccc(C)c(NC(=O)CSc2nc(C)cc(=O)[nH]2)c1	none (no result: Ecoli rRNA inh, RAD52 anneal inh, Casp6 inh, AF4-AF9 inh)
COc1ccc(CCC2(C)NC(=O)N(C(C)C(=O)N3c4ccccc4CC3C)C2=O)cc1 (centres undefined)	Ecoli rRNA inh -18
CCn1cc(C(=O)O)c(=O)c2cc(F)c(N3CCN(C(=S)NC(=O)c4ccccc4Br)CC3)cc21	Casp6 inh 36
O=C(N/N=C/c1cccs1)c1ccc(-n2cccc2)cc1	Ecoli rRNA inh -23
O=C(NNC(=S)Nc1ccc(F)cc1)C1CC1c1ccc(Cl)cc1 (centres undefined)	Ecoli rRNA inh -52.2
